Experimental data published in ChEMBL document CHEMBL3988442, “University of Dundee, Small-Polar-MMV Screening Library” (2021).
For part of these data: Entries with a potency or affinity are not part of this list.

Assays:
Design in all cases: scale not given: direction of the effect not stated beside the values
[1] = target: Protein translocase subunit SecA (Escherichia coli (strain K12)) (UniProt P10408); test: Assay to Identify E. coli SecA ATPase Inhibitors; format: functional; settings: 30 µM
[2] = target: T1, Ubiquitin-activating enzyme e1, putative (Leishmania donovani (strain BPK282A1)) (UniProt E9BSI1); test: Leishmania donovani Ubiquitin Activating Enzyme (LdE1); format: functional; settings: 30 µM
T1 sequence (whole entry): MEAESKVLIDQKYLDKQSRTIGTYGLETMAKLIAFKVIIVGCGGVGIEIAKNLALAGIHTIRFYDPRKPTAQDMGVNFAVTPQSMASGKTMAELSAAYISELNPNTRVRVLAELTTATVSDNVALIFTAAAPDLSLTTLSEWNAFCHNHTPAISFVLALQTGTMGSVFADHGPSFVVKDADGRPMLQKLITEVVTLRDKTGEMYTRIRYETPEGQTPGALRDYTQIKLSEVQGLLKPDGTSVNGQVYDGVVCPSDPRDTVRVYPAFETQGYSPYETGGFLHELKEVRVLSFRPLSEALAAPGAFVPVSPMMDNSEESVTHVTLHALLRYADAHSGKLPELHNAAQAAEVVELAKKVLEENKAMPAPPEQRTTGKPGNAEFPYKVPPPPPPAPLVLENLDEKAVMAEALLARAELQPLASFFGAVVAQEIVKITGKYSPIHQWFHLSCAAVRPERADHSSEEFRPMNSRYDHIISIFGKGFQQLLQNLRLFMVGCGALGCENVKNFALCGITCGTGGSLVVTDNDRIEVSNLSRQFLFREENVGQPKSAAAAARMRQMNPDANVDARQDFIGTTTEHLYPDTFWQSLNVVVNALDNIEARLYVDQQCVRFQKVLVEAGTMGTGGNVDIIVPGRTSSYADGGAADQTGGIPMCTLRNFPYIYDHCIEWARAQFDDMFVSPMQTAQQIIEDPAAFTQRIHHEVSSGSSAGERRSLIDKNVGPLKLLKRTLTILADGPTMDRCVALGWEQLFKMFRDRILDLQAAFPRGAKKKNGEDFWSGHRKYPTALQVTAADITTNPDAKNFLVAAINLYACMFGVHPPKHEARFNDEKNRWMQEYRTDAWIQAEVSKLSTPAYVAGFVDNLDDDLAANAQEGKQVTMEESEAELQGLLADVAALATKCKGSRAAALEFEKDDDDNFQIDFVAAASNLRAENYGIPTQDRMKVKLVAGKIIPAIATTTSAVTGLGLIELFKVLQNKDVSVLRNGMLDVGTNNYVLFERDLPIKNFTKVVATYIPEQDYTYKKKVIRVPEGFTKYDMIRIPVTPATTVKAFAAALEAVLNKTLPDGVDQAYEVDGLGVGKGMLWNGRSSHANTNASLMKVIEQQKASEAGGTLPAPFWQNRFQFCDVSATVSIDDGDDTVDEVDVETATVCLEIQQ

[3] = target: T2, Aspartate--tRNA(Asp/Asn) ligase (Mycobacterium tuberculosis (strain ATCC 25618 / H37Rv)) (UniProt P9WFW3); test: Assay for Asp RNA synthetase-1 from Mycobacterium tuberculosis; format: functional; settings: 30 µM; also: in the data most compounds retested in dose-response had high values
T2 sequence (whole entry): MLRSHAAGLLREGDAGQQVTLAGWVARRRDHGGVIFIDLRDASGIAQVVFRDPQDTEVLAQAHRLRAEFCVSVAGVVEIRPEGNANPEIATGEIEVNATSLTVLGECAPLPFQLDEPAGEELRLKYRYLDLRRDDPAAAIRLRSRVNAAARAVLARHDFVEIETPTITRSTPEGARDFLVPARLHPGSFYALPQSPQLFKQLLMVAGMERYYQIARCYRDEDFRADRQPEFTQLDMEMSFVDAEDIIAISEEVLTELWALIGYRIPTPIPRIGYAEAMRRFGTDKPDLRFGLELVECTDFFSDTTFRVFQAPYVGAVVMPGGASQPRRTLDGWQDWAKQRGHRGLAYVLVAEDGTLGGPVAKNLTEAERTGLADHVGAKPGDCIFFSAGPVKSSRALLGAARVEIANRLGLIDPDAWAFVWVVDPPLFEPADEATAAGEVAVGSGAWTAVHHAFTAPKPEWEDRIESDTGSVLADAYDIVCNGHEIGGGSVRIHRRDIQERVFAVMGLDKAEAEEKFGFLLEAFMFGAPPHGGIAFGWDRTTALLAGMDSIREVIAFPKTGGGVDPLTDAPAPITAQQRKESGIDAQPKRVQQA

[4] = target: AMP-activated protein kinase, AMPK (Homo sapiens) (UniProt P54646+O43741+P54619+Q9UGJ0+Q9Y478+Q13131+Q9UGI9); test: AMP-dependent Kinase enzyme assay. An in vitro enzyme assay that detects ADP turnover that is directly proportional to AMPK activity. This uses naive AMPK that is activated during the assay with MK-8722; format: functional; settings: 30 µM
[5] = target: Sialic acid-binding Ig-like lectin 9 (Homo sapiens) (UniProt Q9Y336); test: Hs-Siglec9 ALPHAscreen SOP 20170721; settings: 10 µM
Trypanosoma cruzi = test: Trypanosoma cruzi phosphomannomutase and mannose-1-phosphate guanylyltransferase assay; format: functional; settings: 10 µM
[6] = target: T3, Arginase-2, mitochondrial (Homo sapiens) (UniProt P78540); test: in vitro enzyme assay to detect the production of urea directly proportional to the activity of Arginase II; format: functional; settings: 33.3 µM; also: in the data most compounds retested in dose-response had high values
T3 sequence (whole entry): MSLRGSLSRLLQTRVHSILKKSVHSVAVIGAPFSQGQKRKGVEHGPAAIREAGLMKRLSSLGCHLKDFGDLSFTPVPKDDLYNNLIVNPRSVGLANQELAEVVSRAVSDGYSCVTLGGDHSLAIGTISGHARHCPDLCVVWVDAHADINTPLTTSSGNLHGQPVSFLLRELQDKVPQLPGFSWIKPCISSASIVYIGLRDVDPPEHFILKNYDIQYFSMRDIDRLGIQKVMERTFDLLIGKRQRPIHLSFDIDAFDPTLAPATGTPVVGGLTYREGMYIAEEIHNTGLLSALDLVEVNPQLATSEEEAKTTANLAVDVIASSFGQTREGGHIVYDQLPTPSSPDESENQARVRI

[7] = target: T4, Proteasome subunit beta (Trypanosoma cruzi) (UniProt O96673); test: Trypanosoma cruzi proteasome chymotrypsin-like activity (TcProtChymo) assay.; also: in the data most compounds retested in dose-response had high values; format: functional; settings: 9.37 µM
T4 sequence (whole entry): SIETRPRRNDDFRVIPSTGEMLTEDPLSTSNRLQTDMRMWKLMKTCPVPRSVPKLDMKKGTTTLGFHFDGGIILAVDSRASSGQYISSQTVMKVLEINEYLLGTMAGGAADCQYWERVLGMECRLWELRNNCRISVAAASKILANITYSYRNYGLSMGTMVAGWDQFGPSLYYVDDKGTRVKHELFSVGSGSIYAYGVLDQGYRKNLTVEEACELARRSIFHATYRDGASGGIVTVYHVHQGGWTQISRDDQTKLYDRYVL

Homo sapiens = organism: Homo sapiens; test: To identify inhibition of the IFN signalling (Jak-Stat) pathway via expression of an eGFP reporter gene under the control of an IFN-stimulated response element (ISRE) containing MxA promoter.; format: functional; settings: 30 µM
[8] = target: Shiga toxin 2 (Escherichia coli O157:H7) (UniProt P09385+P09386); test: E. coli 0.157:H7 Shiga Toxin SOP - stx2 screening assay; format: functional; settings: 30 µM
[9] = target: T5, Tyrosyl-tRNA synthetase, putative (Trypanosoma cruzi (strain CL Brener)) (UniProt Q4DSP6); test: Trypanosoma cruzi tyrosyl tRNA synthetase (TcYRS) _High Tyrosine SOP; format: functional; settings: 30 µM; also: in the data most compounds retested in dose-response had high values
T5 sequence (whole entry): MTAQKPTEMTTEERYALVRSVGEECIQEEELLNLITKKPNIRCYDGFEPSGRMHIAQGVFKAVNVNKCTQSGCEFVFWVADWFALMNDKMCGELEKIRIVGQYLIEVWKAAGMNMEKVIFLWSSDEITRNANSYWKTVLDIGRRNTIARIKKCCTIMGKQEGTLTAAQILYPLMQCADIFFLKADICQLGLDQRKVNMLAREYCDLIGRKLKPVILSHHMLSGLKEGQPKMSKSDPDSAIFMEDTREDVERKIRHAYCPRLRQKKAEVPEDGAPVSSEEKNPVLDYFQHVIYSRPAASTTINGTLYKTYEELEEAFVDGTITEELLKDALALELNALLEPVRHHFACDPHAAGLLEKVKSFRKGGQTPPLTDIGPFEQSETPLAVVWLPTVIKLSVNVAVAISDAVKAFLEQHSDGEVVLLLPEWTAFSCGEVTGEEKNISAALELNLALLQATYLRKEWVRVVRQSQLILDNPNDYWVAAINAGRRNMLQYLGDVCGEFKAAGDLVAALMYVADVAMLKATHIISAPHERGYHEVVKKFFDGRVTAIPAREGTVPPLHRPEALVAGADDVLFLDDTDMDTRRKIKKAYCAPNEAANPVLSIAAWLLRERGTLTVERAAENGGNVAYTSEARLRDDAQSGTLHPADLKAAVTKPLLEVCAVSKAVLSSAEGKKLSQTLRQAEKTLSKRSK

[10] = target: T5, Tyrosyl-tRNA synthetase, putative (Trypanosoma cruzi (strain CL Brener)); test: Trypanosoma cruzi tyrosyl tRNA synthetase (TcYRS) SOP; format: functional; settings: 30 µM
[11] = target: Chromo domain-containing protein 1 (Saccharomyces cerevisiae (strain ATCC 204508 / S288c) (Baker's yeast)) (UniProt P32657); test: ScCHD-1 Enzyme Inhibition Assay; format: functional; settings: 30 µM; also: in the data most compounds retested in dose-response had high values
Chain of Chromo domain-containing protein 1 (Saccharomyces cerevisiae (strain ATCC 204508 / S288c) (Baker's yeast)) (P32657 whole entry, the tested form may be a part): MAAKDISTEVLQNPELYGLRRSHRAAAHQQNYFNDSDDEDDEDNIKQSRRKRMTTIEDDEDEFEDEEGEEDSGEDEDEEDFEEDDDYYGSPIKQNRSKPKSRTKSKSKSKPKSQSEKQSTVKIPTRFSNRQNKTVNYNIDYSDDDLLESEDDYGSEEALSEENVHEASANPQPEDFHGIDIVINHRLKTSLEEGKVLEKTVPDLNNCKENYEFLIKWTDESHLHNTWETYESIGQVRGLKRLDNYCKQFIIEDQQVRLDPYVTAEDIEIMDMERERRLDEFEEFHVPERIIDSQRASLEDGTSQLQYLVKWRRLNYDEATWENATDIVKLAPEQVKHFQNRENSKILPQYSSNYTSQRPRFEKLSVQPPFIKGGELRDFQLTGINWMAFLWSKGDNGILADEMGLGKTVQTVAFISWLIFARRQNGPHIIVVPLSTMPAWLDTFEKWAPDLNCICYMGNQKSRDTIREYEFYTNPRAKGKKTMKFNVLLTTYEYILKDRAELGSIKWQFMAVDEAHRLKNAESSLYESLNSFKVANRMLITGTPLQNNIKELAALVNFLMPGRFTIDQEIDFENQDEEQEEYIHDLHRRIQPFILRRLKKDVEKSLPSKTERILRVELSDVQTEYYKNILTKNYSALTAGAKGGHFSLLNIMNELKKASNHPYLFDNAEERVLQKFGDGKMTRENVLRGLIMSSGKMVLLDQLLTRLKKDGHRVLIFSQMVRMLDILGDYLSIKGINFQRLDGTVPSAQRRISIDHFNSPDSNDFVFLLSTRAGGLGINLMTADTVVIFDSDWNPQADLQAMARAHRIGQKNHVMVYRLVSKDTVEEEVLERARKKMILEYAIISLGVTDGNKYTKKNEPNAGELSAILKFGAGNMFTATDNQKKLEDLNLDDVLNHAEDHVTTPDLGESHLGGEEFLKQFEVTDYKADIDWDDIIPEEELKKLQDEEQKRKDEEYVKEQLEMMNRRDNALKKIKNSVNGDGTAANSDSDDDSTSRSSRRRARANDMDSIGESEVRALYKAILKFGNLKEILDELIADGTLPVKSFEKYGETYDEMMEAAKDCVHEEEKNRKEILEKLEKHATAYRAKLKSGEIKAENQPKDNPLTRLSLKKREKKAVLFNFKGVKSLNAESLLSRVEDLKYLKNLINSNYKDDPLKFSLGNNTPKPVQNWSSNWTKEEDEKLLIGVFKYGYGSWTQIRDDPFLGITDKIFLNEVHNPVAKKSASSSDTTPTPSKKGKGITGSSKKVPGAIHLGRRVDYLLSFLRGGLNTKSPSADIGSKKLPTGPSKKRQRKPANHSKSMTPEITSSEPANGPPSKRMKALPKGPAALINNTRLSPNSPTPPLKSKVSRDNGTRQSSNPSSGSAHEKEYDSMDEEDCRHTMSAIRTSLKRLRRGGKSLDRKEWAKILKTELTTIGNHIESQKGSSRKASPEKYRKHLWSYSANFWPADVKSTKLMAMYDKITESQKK

Chain of Protein translocase subunit SecA (Escherichia coli (strain K12)) (P10408 whole entry): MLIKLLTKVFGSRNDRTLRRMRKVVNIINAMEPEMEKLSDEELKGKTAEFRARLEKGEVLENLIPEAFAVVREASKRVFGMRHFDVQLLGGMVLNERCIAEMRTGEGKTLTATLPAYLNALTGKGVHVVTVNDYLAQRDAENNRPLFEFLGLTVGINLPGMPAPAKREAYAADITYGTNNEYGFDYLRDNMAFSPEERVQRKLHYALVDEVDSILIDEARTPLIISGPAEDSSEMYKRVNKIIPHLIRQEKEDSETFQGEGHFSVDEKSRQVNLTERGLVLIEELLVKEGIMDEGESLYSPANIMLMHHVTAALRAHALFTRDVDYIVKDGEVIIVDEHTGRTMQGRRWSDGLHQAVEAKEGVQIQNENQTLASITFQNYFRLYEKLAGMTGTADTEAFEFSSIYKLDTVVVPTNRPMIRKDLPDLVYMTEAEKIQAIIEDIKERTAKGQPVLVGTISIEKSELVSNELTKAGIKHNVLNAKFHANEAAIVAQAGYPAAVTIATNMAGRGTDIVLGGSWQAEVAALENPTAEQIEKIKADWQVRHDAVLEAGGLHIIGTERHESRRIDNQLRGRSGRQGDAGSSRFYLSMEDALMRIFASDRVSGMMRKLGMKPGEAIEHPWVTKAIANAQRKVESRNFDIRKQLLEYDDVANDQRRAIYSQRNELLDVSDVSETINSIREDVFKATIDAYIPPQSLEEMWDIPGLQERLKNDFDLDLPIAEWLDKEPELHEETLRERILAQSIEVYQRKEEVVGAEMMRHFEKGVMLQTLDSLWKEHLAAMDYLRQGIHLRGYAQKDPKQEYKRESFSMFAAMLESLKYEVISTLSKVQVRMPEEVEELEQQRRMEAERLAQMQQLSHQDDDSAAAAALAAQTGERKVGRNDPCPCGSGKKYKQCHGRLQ
Chain of Sialic acid-binding Ig-like lectin 9 (Homo sapiens) (Q9Y336 whole entry): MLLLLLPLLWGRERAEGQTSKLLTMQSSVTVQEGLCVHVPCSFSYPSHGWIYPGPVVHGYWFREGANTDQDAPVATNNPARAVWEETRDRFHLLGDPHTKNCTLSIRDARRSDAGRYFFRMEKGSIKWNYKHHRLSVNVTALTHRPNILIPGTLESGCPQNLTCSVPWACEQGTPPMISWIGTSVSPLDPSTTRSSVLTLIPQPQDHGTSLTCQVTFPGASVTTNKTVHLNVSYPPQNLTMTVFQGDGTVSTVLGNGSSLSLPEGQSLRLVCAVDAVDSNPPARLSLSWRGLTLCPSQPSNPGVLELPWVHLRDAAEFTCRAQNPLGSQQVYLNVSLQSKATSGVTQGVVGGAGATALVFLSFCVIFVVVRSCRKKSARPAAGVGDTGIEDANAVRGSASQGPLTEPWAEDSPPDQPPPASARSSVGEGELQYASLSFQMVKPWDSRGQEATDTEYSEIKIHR

Compound	Percent Effect [1] [%]	Percent Effect [2] [%]	Percent Effect [3] [%]	Percent Effect [4] [%]	Percent Effect [5] [%]	Percent Effect (Trypanosoma cruzi) [%]	Percent Effect [6] [%]	Percent Effect [7] [%]	Percent Effect (Homo sapiens) [%]	Percent Effect [8] [%]	Percent Effect [9] [%]	Percent Effect [10] [%]	Percent Effect [11] [%]
CC[C@H](N)Cn1nc(-c2cccs2)oc1=O	-1.83	9.46	7.37	12	-5.1	-1.98	-1.62	16.7	2.87	5.59	1.07	3.9	-13.2
O=C(Cc1cccs1)N1C[C@@H]2OCCN(CC3CCCO3)[C@@H]2C1 (some centres not stated)	-3.88	0	-5.27	-1.33	4.51	-2.58	-0.399	15.3	15.2	-19.8	2.08	6.17	-0.242
c1cnc(NC[C@@H]2CCC[C@@H]3CN(Cc4cccnc4)C[C@@H]32)nc1	0.229	10.8	-0.324	-2.93	-7.32	1.56	25.4	15.5	10.2	-34.3	13.9	18.3	-3
c1cnc(NC[C@@H]2CCC[C@@H]3CN(Cc4cc[nH]n4)C[C@@H]32)nc1	-1.01	10.8	-0.521	-5.7	-5.33	5.66	4.17	7.69	6.51	-15	10.9	15.8	-6.02
CO[C@@H]1CC[C@H]2[C@H]1OCCN2CC1CCOCC1	-7.48	13.5	-1.82	-2.63	10.8	3.91	3.33	8.88	1.72	9.96	4.95	13.4	-4.03
Cn1ccnc1CN1CCC2(CC(=O)N(c3cncnc3)C2)C1 (configuration not stated)	-1.68	2.7	-3.41	10	1.79	-2.64	2.23	21.2	2.89	0.165	2.16	12.8	1.86
Cc1cccc(CN2C[C@@H]3CCCO[C@@H]3[C@H](NS(C)(=O)=O)C2)n1	-4.89	21.3	4.75	-6.76	-3.19	5.99	-50.4	11.1	-3.89	-20.3	7.29	25	-7.06
c1cncc(N2CCOCC3(CCCN(Cc4cccs4)C3)C2)c1 (configuration not stated)	-5.18	13.5	2.95	5.95	-1.9	-0.293	2.23	10.3	4.59	14.1	8.65	15.4	-1.37
c1ccc(CN2CCO[C@H]3[C@H](OCCN4CCCC4)CC[C@@H]32)nc1	-1.73	-2.67	0.641	2.45	8.64	-2.7	-53.2	-0.855	-6.91	-16.4	4.17	5	0.266
